Data reported in PubChem BioAssay.

Assay: DUSP6 inhibitors restoring Erk phosphorylation by chemical complementation, primary imaging in DUSP6-transfected HeLa (AID 609)
Conditions: HeLa MKP-3 transfected, phospho-Erk imaging KS statistic; measured here: cell density z-score; at 10 µM; cells stimulated with TPA for 15 min

| SMILES | z-score |
| --- | --- |
| O=C(c1ccc(=O)oc1)N1CCN(c2ccc(F)cc2)CC1 | -0.519 |
| CC(C)(C)C1=Nn2c(nnc2-c2ccco2)SC1 | -0.164 |
| COc1cc(OC)cc(C(=O)N2CCC(N3CCCCCC3)CC2)c1 | 2.06 |
| COc1cc(=O)n2c(-c3ccccc3)csc2n1 | -1.46 |
| COc1ccccc1OCC(=O)Nc1ccc(S(=O)(=O)Nc2cc(C)nc(C)n2)cc1 | 0.333 |
| COCCCNC(=O)c1c(N)n(/N=C/c2cccs2)c2nc3ccccc3nc12 | 0.439 |
| CCOC(=O)CNS(=O)(=O)c1cc(-c2nn(C)c(=O)c3ccccc23)ccc1C | 1.99 |
| N#CC1=C(SCc2ccccc2)NC2=C(C(=O)CCC2)C1c1ccc2c(c1)OCO2 (centres undefined) | 0.352 |
| CCOC(=O)c1[nH]c2cc3c(cc2c1NC(=O)CN1CCc2ccccc2C1)OCO3 | -0.283 |
| CCOC(=O)c1ccc(NC(=O)CCC(CC)C(=O)O)cc1 (centres undefined) | 1.04 |
| CCOC(=O)CSc1nc2ccccc2c(=O)n1C | -0.479 |
| CC(O)Cn1ccccc1=N (centres undefined) | 0.162 |
| CC1CN(C2CCN(S(=O)(=O)Cc3ccccc3)CC2)CC(C)O1 (centres undefined) | 0.356 |
| CN1CCN(c2ncnc3c2[nH]c2ccc(F)cc23)CC1 | -0.484 |
| COc1cc(-c2nn3c(C4CCCCC4)nnc3s2)cc(OC)c1OC | -1.15 |
| O=C1OC(Nc2ccc(Br)cn2)c2ccccc21 (centres undefined) | -0.833 |
| Cc1nnc2n(Cc3ccccc3)c(=O)c3c4c(sc3n12)CN(Cc1ccccc1)CC4 | -0.0797 |
| O=C(O)C(Cc1c[nH]c2ccccc12)NS(=O)(=O)c1cccc2nsnc12 (centres undefined) | -0.832 |
| Cc1ccc(C(=O)C2=C(O)C(=O)N(c3ncccn3)C2c2ccc(Cl)cc2)o1 (centres undefined) | -1.13 |
